Results with a measured potency or affinity are listed apart. Inconclusive results are not listed. Active and inactive are the calls of the source. No rule for the calls is given here.
These compounds were tested against CAAX prenyl protease 1 (Saccharomyces cerevisiae (strain ATCC 204508 / S288c)) (UniProt P47154) (assay: Ste24 protease inhibitors, dose response, biochemical, S. cerevisiae, plate reader, cherry-pick (AID 488815)). Conditions: yeast Ste24 protease activity; series mostly up to 10 µM.
Chain of CAAX prenyl protease 1 (Saccharomyces cerevisiae (strain ATCC 204508 / S288c)) (P47154 whole entry, looked up): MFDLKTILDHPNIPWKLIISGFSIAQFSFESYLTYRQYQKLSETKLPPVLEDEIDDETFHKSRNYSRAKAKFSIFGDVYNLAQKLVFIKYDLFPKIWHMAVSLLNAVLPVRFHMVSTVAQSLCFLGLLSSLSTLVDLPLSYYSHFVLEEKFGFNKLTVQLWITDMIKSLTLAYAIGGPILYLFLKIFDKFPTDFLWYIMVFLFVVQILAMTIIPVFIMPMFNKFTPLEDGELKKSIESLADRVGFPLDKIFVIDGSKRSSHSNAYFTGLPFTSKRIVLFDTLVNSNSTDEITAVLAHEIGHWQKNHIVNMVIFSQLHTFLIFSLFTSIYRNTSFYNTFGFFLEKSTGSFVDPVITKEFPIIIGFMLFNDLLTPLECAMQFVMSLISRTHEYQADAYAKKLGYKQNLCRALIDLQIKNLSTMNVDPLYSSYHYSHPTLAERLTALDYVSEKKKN
For COc1cccc(-c2csc(N3CCN(C(=O)NC45CC6CC(CC(C6)C4)C5)CC3)n2)c1, the outcome was “inactive”.
With COc1ccc(C(CNC(=O)COc2cc(C)c(Cl)c(C)c2)N2CCCCC2)cc1 (stereo not given) the outcome was “inactive”.
With NC(=O)c1nsc(C(=O)N(c2ccccc2F)C(C(=O)NCc2ccccc2)c2ccc(O)cc2)c1N (stereo not given) the outcome was “inactive”.
For O=C(CCNC(=O)N1CC(=O)Nc2ccccc21)NCCc1cccc(F)c1, the outcome was “inactive”.
COc1ccc(S(=O)(=O)N(CC(=O)N2CCCC2)Cc2ccccc2)cc1 was tested, and the outcome was “inactive”.
For Nc1c(Cl)cc(C2=NCCn3nc4cc(C(F)(F)F)ccc4c32)cc1Cl, the outcome was “inactive”.
For O=C(O)CCC(=O)c1ccc(-c2ccccc2)cc1, the outcome was “inactive”.
For Cc1nc(N2CCOCC2)c2c(C)c(C(=O)Nc3ccc(C(F)(F)F)cc3)sc2n1, the outcome was “inactive”.
For CC1=C(C(=O)OCc2ccccc2)C(c2ccc(-c3ccccc3)cc2)NC(=O)N1CCCC(=O)O (stereo not given), the outcome was “inactive”.
In the case of Cc1cc(C)n2nc(CC(=O)NNC(=O)c3ccc(N(C)C)cc3)nc2n1, the outcome is reported as “inactive”.
With O=C1NC2(C=Cc3c(ccc4ccccc34)O2)Oc2ccccc21 (stereo not given) the outcome was “inactive”.
In the case of Cc1ccc2nc(N(CCN(C)C)C(=O)c3ccc4ccccc4c3)sc2c1, the outcome is reported as “inactive”.
CC(C)(C)C(=O)C[n+]1ccc(C(N)=O)cc1 was tested, and the outcome was “inactive”.
CC1=NN(c2ccccc2)C(=O)/C1=C\c1ccc(Br)s1 was tested, and the outcome was “inactive”.
In the case of COc1ccc(C2CC(c3ccccc3)=NN2C(=O)c2ccc(Cl)c([N+](=O)[O-])c2)cc1 (stereo not given), the outcome is reported as “inactive”.
Cc1cc(NC(=O)c2oc3ccccc3c2C)ccc1-n1cnnn1 was tested, and the outcome was “inactive”.
CN1CCN(C(=S)NC(=O)c2ccccc2Cl)CC1 was tested, and the outcome was “inactive”.
With COc1nc(-c2ccccc2)ccc1-c1noc(-c2ccccc2F)n1 the outcome was “inactive”.
In the case of CCn1nc(C)cc1C(=O)NC1CC(C)(C)Cc2c1cnn2-c1cccc(F)c1 (stereo not given), the outcome is reported as “inactive”.
With CC(C)N1CCN(S(=O)(=O)c2ccc3ccccc3c2)CC1 the outcome was “inactive”.
For O=C(O)c1ccc2cccc(Cl)c2c1O, the outcome was “inactive”.
In the case of Cc1nc(N2CCCCC2)c2c(C)c(C(=O)Nc3ccccc3C(F)(F)F)sc2n1, the outcome is reported as “inactive”.
With Cc1cc(C)n(Cc2ccc(NC(=O)c3ccc(COc4ccccc4Br)cc3)cc2)n1 the outcome was “inactive”.
In the case of Cc1ccc(C(=O)c2c3ccccc3[n+]([O-])n2CCO)cc1, the outcome is reported as “inactive”.
For O=C(Nc1ccc2c(c1)CCC2)c1ccccc1Br, the outcome was “inactive”.
With COc1cccc(C2CC(c3ccc(Br)cc3)=NN2C(=O)c2ccncc2)c1OC (stereo not given) the outcome was “inactive”.
Cc1ccc(OCCN2C(=O)C(=O)c3cc(C)ccc32)cc1 was tested, and the outcome was “inactive”.
For COc1ccc(-n2c(SCc3ccc([N+](=O)[O-])cc3)nnc2-c2ccc(C)cc2)cc1, the outcome was “inactive”.
For O=C(c1cc(-c2ccccc2)nc2ccccc12)N1CCN(c2ccccn2)CC1, the outcome was “inactive”.
With C=C(C)C1(O)OC(=O)C=C1OC (stereo not given) the outcome was “inactive”.
With Cc1nc(N2CCOCC2)c2cc(-c3ccccc3)sc2n1 the outcome was “inactive”.
CC(=O)N[C@@H](C)c1nc2ccccc2n1CCCN1CCN(c2nc(-c3ccc(C)cc3)cs2)CC1 was tested, and the outcome was “inactive”.
In the case of O=C(C(Cc1ccccc1)N1C(=O)c2ccccc2C1=O)N1c2ccccc2CCc2ccccc21 (stereo not given), the outcome is reported as “inactive”.
C/C(Cl)=C\Cn1c(O)c(N=NC(N)=S)c2cc(Br)ccc21 was tested, and the outcome was “inactive”.
For CCCCCCCCNC(C)C(O)c1ccc(SC(C)C)cc1 (stereo not given), the outcome was “inactive”.
O=C(O)CCc1nc2cc(C(F)(F)F)ccc2n(Cc2ccccc2)c1=O was tested, and the outcome was “inactive”.
With CC(=O)c1c(C)oc2ccc(NS(=O)(=O)c3ccc(C(=O)O)cc3)cc12 the outcome was “inactive”.
For CCCCNC(=S)N=Nc1c(O)n(Cc2ccccc2)c2ccccc12, the outcome was “inactive”.
For COc1ccc(-c2nc3ncccc3o2)cc1NC(=O)c1ccco1, the outcome was “inactive”.
With Cc1cc(Cl)c2oc(C(=O)N3CCN(C(=O)c4ccco4)CC3)c(C)c2c1 the outcome was “inactive”.

From PubChem BioAssay AID488815 (Broad Institute, 2010)
